Here are results for 25 compounds from PubChem BioAssay.

Molecules are shown by their SMILES. Where “and” joins values, the source holds several entries; their conditions need not be identical. Equal values may be shown once. Calls of active or inactive are those of the source. The rule behind the calls is not given here.

Test [1] in a line: enhancers of glutamate uptake in motor neurons, MN-1 cell line (AID 1612).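 Note: tested at 1 µM final; 0% = mean of DMSO vehicle wells on each plate; positive means more glutamate uptake than control and negative means less.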 Conditions: MN-1 motor neuron cells, stronger effect = higher value.
The nature of test [2]: reducers of polyQ inclusions in PC12 cells, cell-based, NGF-treated PC12, GFPQ80 (AID 1614).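 Note: lower means fewer inclusions and 0 means no inclusions at all.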 Conditions: PC12 NGF-treated GFP-polyQ80 inclusion reduction.
A short description of test [3]: suppressors of polyglutamine aggregation in yeast, 75Q-TubH (AID 1616). The note with it: S. cerevisiae 75Q-TubH polyglutamine aggregation suppression; stronger effect = higher value.
The nature of test [4]: hESC survival regulators, cell-based (AID 493140).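 Note: cells exposed to compounds for four days before counting.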 Conditions: human embryonic stem cell survival screen; stronger effect = higher value.
The nature of test [5]: circadian clock period modulators, cell-based, LOPAC library, luminescence reporter (AID 2774).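 Note: values are relative to mean of DMSO wells on each plate.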 The note with it: circadian reporter cells, at 7 µM, actives lie on both sides.

Regarding `COc1ccc2cc3[n+](cc2c1OC)CCc1cc2c(cc1-3)OCO2`, the glutamate uptake change in test [1] turned out to be 15.2%. The compound further returned an inclusion score in test [2] of 2. Further, the aggregation suppression score in test [3] was 0.27. Further, in test [4], the survival was 0.5 (inactive).
Turning to `Nc1ccc(S(N)(=O)=O)cc1`, in test [1], the glutamate uptake change was -2.33%. In test [2], this compound came in with an inclusion score of 2. The same compound had an aggregation suppression score in test [3] of 1.25. Moreover, in test [4], the survival was 5.08 (inactive).
In the case of `O=C1CC2(CCCC2)CC(=O)N1CCCCN1CCN(c2ncccn2)CC1`, in test [1], the glutamate uptake change turned out to be 15.2%. In test [2], this compound registered an inclusion score of 2. The same compound gave an aggregation suppression score in test [3] of 1.24. Besides, the period change in test [5] was -0.08 h (inactive). In addition, the survival in test [4] was 4 (inactive).
On to `Cc1cc(=O)n(-c2ccccc2)n1C`, for which the glutamate uptake change in test [1] is -12.9%. In addition, in test [2], the inclusion score was 2. The same compound came in with an aggregation suppression score in test [3] of 1.35. Further, the survival in test [4] was 27 (inactive).
With `CC(=O)OCC1=C(C(=O)O)N2C(=O)[C@@H](NC(=O)CSc3ccncc3)[C@H]2SC1`, the glutamate uptake change in test [1] is -2.14%. In test [2], this compound had an inclusion score of 2. Also, in test [3], the aggregation suppression score came out at 1.12. Besides, the period change in test [5] is 0.035 h (inactive). The survival in test [4] was 1.83 (inactive).
Regarding `Nc1cc(-c2ccncc2)c[nH]c1=O`, the glutamate uptake change in test [1] turned out to be 12.5%. The inclusion score in test [2] was found to be 2. In test [3], the aggregation suppression score was 1.17. The survival in test [4] was 2.67 (inactive).
For `C[N+]12CCC(CC1)C(OC(=O)C(O)(c1ccccc1)c1ccccc1)C2` (stereo not drawn), in that order: -0.25%, 2, 1.21 and 4.17 (inactive).
For the compound `CC(N)CCCC(C)(C)O` (stereo not drawn), the glutamate uptake change in test [1] was -4.36%. The compound also registered an inclusion score in test [2] of 2. Further, the aggregation suppression score in test [3] worked out at 1.46. Besides, the survival in test [4] is 21.5 (inactive).
Consider `COc1cc(NS(=O)(=O)c2ccc(N)cc2)ncn1`, for which the glutamate uptake change in test [1] was found to be 2.45%. For the same compound, in test [2], the inclusion score came to 2. Moreover, in test [3], the aggregation suppression score was determined as 1.2. For the same compound, the survival in test [4] is 3.67 (inactive).
Consider `C=C1c2cccc(O)c2C(O)=C2C(=O)[C@]3(O)C(O)=C(C(N)=O)C(=O)[C@@H](N(C)C)[C@@H]3[C@@H](O)[C@H]12`, for which, in test [1], the glutamate uptake change was -2.5%. The compound also yielded an inclusion score in test [2] of 1. The same compound showed an aggregation suppression score in test [3] of 0.29. Besides, the survival in test [4] was 4.33 (inactive).
As for `CC(C)NCC(O)c1ccc2ccccc2c1` (stereo not drawn), in test [1], the glutamate uptake change came to 6.56%. For the same compound, in test [2], the inclusion score turned out to be 2. This compound had an aggregation suppression score in test [3] of 0.983. In test [4], the survival is 5.67 (inactive).
As for `CC1=C(C(=O)O)N2C(=O)[C@@H](NC(=O)[C@H](N)c3ccc(O)cc3)[C@H]2SC1`, in test [1], the glutamate uptake change was -6.33%. The same compound yielded an inclusion score in test [2] of 2.5. The compound also showed an aggregation suppression score in test [3] of 1.47. The survival in test [4] is 5 (inactive).
Consider `Cc1ccccc1OCC(O)CO` (stereo not drawn), for which the glutamate uptake change in test [1] is 18.9%. The inclusion score in test [2] amounted to 2. In test [3], this compound yielded an aggregation suppression score of 1.74. For the same compound, the survival in test [4] is 11.9 (inactive).
Consider `C[n+]1ccccc1/C=N/O`, for which the glutamate uptake change in test [1] was -3.95%. Also, the inclusion score in test [2] stood at 2. In test [3], this compound displayed an aggregation suppression score of 1.54. The survival in test [4] is 5.75 (inactive).
`O=c1c(O)c(-c2ccc(O)c(O)c2)oc2cc(O)cc(O)c12`: the glutamate uptake change in test [1] stood at 12.9%. The inclusion score in test [2] is 1. In addition, in test [3], the aggregation suppression score was determined as 1.03. Also, the period change in test [5] is -0.025 h (inactive). Moreover, the survival in test [4] was 4.17 (inactive) and 87 (inactive).
As to `Cc1ccsc1/C=C/C1=NCCCN1C`, in test [1], the glutamate uptake change stood at 1.68%. This compound also showed an inclusion score in test [2] of 2. In addition, the aggregation suppression score in test [3] turned out to be 1.28. The survival in test [4] was 20.3 (inactive).
With `CC1CCc2cc(F)cc3c(=O)c(C(=O)O)cn1c23` (stereo not drawn), the glutamate uptake change in test [1] is 3.94%. The same compound registered an inclusion score in test [2] of 2. In addition, the aggregation suppression score in test [3] was 0.905. In addition, in test [4], the survival was 26.8 (inactive).
For the compound `NC(=O)NC1NC(=O)NC1=O` (stereo not drawn), the glutamate uptake change in test [1] was -8.53%. The compound also had an inclusion score in test [2] of 2. For the same compound, the aggregation suppression score in test [3] was found to be 0.815. In test [4], the survival is 26.8 (inactive).
On to `CC(=O)N(O)CCCCCNC(=O)CCC(=O)N(O)CCCCCNC(=O)CCC(=O)N(O)CCCCCN`, for which the glutamate uptake change in test [1] was -8.52%. This compound returned an inclusion score in test [2] of 2. In test [3], this compound showed an aggregation suppression score of 1.05. Besides, the survival in test [4] is 4 (inactive).
On to `NS(=O)(=O)c1cc(C(=O)O)c(NCc2ccco2)cc1Cl`, for which the glutamate uptake change in test [1] is -10.7%. In addition, the inclusion score in test [2] was 2. The compound further registered an aggregation suppression score in test [3] of 0.957. In addition, the survival in test [4] is 10.1 (inactive).
Consider `Cc1ccnc(NS(=O)(=O)c2ccc(N)cc2)n1`, for which the glutamate uptake change in test [1] was -29.5%. In test [2], this compound came in with an inclusion score of 2. In test [3], this compound yielded an aggregation suppression score of 1.19. Moreover, the survival in test [4] is 6.5 (inactive).
Turning to `CN1C(C(=O)Nc2ccccn2)=C(O)c2sccc2S1(=O)=O`, in test [1], the glutamate uptake change was -15.9%. In test [2], the inclusion score was found to be 2. Also, the aggregation suppression score in test [3] came to 0.632. Moreover, the survival in test [4] was 5.08 (inactive).
Take `CCN(CC)CCOC(=O)C(c1ccccc1)c1ccccc1`: in test [1], the glutamate uptake change came out at 15.8%. In test [2], this compound gave an inclusion score of 2. This compound showed an aggregation suppression score in test [3] of 0.888. Also, the survival in test [4] was 11.2 (inactive).
Take `O=C1c2ccccc2C(=O)C1c1ccccc1`: the glutamate uptake change in test [1] amounted to 6.38%. The same compound displayed an inclusion score in test [2] of 2. The compound also had an aggregation suppression score in test [3] of 0.588. Moreover, the survival in test [4] was 8.58 (inactive).
As to `Cn1c([N+](=O)[O-])cnc1COC(N)=O`, the glutamate uptake change in test [1] was found to be 17%. The inclusion score in test [2] amounted to 2. The aggregation suppression score in test [3] is 1.36. In addition, the survival in test [4] is 19.5 (inactive).
